# Legend:
# Experiment in all cases: DAPPL (digital affinity profiling via proximity ligation, sequencing); 10 mM Tris-HCl pH 7.5, 50 mM NaCl, 1 mM DTT, 4% glycerol, room temperature, 30 min; GST-TFs on glutathione beads, 16-mer random dsDNA library, 0.1% formaldehyde crosslink after washing; high values mean tight binding
# [1] = target: T1, FEV (Homo sapiens, UniProt Q99581 1-238); settings: protein: recombinant; tags: N-terminal GST; dsDNA, one strand shown
# T1 sequence: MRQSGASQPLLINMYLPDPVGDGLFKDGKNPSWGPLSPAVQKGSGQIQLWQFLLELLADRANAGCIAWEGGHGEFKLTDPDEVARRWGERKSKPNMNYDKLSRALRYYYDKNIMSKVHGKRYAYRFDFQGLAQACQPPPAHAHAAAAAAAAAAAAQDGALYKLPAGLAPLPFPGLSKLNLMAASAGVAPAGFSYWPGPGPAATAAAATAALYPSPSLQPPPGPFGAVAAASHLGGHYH
# Method in brief: (§1)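 Each value of binding signal is a hexamer's read frequency for a factor divided by the same hexamer's frequency in the tag-only sample. Barcoded, bead-captured GST fusions of human transcription factors made in yeast were pooled with that sample and incubated with 200 nmole of a random double-stranded 16-mer DNA library in Tris/NaCl/DTT/glycerol buffer at room temperature for 30 min. Washing, 0.1% formaldehyde crosslinking, proximity ligation, PCR and Illumina NextSeq500 sequencing followed.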
# [2] = target: ETV5 (Homo sapiens, UniProt P41161 1-510); settings: protein: recombinant; tags: N-terminal GST; dsDNA, one strand shown
# Sequence of ETV5 (P41161 whole entry): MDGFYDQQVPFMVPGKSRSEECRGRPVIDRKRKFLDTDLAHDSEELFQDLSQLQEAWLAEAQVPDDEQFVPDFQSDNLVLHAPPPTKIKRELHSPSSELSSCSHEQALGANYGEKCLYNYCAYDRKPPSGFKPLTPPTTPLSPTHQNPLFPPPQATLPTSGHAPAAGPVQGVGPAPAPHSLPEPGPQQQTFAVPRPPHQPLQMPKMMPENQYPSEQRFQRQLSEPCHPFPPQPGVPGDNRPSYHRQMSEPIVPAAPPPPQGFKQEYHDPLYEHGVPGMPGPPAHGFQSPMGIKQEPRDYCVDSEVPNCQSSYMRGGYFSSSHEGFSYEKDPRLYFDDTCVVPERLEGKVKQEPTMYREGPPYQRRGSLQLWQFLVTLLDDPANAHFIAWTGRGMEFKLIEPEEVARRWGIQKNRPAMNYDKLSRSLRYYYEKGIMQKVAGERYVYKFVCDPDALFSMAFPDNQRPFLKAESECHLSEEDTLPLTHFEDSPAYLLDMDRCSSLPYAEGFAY
# Method in brief: as §1
# [3] = target: HSF1 (Homo sapiens, UniProt Q00613 1-529); settings: protein: recombinant; tags: N-terminal GST; chain copies: 3; dsDNA, one strand shown
# Sequence of HSF1 (Q00613 whole entry): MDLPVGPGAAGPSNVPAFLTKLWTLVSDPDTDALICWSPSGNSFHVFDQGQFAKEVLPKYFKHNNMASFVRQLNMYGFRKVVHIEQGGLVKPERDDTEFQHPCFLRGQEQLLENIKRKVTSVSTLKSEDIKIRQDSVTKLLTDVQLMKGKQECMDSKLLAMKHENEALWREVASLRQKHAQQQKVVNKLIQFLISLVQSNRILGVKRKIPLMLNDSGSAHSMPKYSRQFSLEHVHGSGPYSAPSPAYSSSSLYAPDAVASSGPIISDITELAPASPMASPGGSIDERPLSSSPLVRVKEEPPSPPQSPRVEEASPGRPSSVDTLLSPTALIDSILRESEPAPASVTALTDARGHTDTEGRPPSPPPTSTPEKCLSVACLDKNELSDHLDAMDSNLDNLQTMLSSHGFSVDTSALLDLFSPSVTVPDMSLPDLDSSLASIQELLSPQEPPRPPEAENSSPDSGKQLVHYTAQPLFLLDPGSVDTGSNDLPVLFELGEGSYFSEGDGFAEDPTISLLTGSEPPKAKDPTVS
# Method in brief: as §1
# [4] = target: T2, SPIC (Homo sapiens, UniProt Q8N5J4 1-248); settings: protein: recombinant; tags: N-terminal GST; dsDNA, one strand shown
# T2 sequence: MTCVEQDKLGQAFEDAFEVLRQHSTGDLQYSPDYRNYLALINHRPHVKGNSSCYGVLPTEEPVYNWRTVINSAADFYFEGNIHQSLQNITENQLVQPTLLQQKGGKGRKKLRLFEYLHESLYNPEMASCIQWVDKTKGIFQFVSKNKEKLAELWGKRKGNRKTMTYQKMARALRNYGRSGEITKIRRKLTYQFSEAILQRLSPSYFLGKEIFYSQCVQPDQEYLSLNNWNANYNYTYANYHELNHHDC
# Method in brief: as §1
# [5] = target: ELF4 (Homo sapiens, UniProt Q99607 1-663); settings: protein: recombinant; tags: N-terminal GST; dsDNA, one strand shown
# Sequence of ELF4 (Q99607 whole entry): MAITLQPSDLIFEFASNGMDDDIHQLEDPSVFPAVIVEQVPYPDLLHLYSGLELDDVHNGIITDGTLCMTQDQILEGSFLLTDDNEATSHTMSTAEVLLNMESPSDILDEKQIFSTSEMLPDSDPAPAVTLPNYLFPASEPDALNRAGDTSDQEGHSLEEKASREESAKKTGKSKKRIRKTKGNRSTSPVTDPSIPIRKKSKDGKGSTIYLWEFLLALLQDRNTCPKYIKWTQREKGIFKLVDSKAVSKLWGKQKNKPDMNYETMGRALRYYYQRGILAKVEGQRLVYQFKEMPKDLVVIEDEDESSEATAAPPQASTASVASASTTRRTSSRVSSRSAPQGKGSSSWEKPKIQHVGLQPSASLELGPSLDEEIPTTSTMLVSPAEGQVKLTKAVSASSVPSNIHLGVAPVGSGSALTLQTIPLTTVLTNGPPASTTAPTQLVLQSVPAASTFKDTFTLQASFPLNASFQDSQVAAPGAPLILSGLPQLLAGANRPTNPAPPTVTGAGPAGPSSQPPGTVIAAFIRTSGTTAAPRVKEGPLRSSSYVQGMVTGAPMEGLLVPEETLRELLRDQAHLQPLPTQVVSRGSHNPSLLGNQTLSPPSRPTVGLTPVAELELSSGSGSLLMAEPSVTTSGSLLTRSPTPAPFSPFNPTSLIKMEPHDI
# Method in brief: as §1
# [6] = target: T3, ELK4 (Homo sapiens, UniProt P28324-2 1-405); settings: protein: recombinant; tags: N-terminal GST; dsDNA, one strand shown
# T3 sequence: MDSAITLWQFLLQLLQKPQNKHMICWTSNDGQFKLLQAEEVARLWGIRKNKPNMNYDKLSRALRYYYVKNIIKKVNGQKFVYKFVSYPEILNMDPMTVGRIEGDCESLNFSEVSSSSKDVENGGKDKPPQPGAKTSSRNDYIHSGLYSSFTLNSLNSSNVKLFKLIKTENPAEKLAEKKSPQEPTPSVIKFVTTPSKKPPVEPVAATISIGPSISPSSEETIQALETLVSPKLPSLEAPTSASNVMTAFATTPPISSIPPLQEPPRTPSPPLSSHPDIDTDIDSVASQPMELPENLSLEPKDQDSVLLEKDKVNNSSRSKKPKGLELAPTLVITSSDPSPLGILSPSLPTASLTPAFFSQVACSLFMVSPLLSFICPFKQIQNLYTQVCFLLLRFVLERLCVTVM
# Method in brief: as §1
# [7] = target: T4, ETV2 (Homo sapiens, UniProt O00321 1-342); settings: protein: recombinant; tags: N-terminal GST; dsDNA, one strand shown
# T4 sequence: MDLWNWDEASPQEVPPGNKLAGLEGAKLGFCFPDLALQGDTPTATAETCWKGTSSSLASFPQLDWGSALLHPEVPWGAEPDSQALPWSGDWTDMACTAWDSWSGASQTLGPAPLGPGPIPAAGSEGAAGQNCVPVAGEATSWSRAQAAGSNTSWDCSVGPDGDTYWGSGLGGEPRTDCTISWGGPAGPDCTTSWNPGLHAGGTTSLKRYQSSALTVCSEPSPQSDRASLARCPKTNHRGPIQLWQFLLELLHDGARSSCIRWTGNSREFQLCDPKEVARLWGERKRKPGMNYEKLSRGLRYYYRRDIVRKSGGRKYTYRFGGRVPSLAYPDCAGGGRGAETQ
# Method in brief: as §1
# [8] = target: T5, ELF3 (Homo sapiens, UniProt P78545 1-371); settings: protein: recombinant; tags: N-terminal GST; dsDNA, one strand shown
# T5 sequence: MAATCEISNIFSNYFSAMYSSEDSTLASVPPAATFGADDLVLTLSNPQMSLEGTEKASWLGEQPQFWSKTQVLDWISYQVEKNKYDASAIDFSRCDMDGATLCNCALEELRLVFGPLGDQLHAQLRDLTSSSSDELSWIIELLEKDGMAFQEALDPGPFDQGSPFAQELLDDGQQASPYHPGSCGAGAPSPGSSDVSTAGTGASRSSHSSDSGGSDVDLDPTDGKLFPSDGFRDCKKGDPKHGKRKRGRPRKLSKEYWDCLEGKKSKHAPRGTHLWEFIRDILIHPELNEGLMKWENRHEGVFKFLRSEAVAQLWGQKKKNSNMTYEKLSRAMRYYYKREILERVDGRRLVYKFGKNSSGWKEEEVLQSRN
# Method in brief: as §1
# [9] = target: CRX (Homo sapiens, UniProt O43186 1-299); settings: protein: recombinant; tags: N-terminal GST; dsDNA, one strand shown
# Sequence of CRX (O43186 whole entry): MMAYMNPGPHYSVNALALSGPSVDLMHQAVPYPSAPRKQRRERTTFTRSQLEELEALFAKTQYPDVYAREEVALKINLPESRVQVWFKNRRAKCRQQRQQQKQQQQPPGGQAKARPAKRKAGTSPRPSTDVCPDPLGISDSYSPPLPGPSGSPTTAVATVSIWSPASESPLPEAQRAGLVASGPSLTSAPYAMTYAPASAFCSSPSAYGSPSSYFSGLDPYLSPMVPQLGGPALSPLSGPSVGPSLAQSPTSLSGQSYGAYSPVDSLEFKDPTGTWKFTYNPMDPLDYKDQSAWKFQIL
# Method in brief: as §1
# [10] = target: ETV1 (Homo sapiens, UniProt P50549 1-477); settings: protein: recombinant; tags: N-terminal GST; dsDNA, one strand shown
# Sequence of ETV1 (P50549 whole entry): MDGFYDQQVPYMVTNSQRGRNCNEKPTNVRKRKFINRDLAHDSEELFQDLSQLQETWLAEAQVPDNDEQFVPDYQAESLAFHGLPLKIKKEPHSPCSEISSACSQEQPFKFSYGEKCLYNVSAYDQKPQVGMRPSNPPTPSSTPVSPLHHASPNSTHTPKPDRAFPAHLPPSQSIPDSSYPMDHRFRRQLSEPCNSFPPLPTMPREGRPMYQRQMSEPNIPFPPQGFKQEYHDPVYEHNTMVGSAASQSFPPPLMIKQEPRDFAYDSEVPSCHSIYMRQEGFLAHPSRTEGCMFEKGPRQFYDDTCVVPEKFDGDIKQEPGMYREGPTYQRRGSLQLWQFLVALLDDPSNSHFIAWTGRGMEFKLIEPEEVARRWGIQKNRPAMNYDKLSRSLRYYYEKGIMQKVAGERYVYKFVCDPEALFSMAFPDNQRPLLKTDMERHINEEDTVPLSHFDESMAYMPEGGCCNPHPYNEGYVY
# Method in brief: as §1
# [11] = target: T6, ERF (Homo sapiens, UniProt P50548 1-548); settings: protein: recombinant; tags: N-terminal GST; dsDNA, one strand shown
# T6 sequence: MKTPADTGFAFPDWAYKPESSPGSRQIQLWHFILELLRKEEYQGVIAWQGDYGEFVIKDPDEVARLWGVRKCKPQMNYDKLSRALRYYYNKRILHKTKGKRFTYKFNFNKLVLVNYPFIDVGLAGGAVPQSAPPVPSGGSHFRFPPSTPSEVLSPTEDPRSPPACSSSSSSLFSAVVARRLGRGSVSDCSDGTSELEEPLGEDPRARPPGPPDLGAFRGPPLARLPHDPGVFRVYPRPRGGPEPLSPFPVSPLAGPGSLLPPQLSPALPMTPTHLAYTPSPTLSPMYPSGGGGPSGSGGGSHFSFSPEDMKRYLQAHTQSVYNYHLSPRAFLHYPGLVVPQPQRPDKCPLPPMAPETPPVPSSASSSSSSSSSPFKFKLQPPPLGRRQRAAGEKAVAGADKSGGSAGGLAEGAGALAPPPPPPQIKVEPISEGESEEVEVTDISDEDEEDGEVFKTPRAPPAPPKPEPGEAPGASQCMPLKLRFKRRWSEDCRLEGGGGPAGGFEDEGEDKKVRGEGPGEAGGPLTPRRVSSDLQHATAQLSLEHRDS
# Method in brief: as §1
# [12] = target: T7, ETV3L (Homo sapiens, UniProt Q6ZN32 1-361); settings: protein: recombinant; tags: N-terminal GST; dsDNA, one strand shown
# T7 sequence: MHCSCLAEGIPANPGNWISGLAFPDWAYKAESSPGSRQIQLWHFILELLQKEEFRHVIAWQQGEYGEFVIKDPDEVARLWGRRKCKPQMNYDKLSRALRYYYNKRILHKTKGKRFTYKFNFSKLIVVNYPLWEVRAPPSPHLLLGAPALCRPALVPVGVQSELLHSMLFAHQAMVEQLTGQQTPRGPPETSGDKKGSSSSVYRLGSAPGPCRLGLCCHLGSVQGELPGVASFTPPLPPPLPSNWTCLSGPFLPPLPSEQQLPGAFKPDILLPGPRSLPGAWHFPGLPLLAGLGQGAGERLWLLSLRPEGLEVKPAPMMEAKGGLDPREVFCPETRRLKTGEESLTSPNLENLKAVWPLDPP
# Method in brief: as §1
# [13] = target: T8, ETS2 (Homo sapiens, UniProt P15036 1-469); settings: protein: recombinant; tags: N-terminal GST; dsDNA, one strand shown
# T8 sequence: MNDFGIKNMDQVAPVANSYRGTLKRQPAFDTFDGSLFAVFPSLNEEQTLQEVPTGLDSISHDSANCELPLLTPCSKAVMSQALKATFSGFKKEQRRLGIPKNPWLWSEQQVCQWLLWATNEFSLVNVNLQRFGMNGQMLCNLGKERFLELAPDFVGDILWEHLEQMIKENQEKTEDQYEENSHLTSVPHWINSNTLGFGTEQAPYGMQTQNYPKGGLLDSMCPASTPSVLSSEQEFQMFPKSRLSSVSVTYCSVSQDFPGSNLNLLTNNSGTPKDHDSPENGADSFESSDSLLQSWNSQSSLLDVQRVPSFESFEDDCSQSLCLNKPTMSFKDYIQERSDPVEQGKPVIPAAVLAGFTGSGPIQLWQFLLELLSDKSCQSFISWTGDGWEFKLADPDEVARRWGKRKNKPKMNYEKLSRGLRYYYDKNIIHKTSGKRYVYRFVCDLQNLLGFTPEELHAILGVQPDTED
# Method in brief: as §1
# [14] = target: T9, SPDEF (Homo sapiens, UniProt O95238 1-335); settings: protein: recombinant; tags: N-terminal GST; dsDNA, one strand shown
# T9 sequence: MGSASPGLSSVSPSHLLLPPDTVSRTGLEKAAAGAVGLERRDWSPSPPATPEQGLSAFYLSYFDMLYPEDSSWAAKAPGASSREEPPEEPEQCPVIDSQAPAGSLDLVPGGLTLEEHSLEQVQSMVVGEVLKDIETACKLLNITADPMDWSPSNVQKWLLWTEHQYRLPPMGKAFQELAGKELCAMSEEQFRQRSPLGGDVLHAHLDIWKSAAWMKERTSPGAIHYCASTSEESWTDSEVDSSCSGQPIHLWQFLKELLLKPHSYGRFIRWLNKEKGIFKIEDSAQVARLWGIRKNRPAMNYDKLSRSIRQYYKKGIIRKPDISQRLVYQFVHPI
# Method in brief: as §1
# [15] = target: T10, ETV7 (Homo sapiens, UniProt Q9Y603 1-341); settings: protein: recombinant; tags: N-terminal GST; dsDNA, one strand shown
# T10 sequence: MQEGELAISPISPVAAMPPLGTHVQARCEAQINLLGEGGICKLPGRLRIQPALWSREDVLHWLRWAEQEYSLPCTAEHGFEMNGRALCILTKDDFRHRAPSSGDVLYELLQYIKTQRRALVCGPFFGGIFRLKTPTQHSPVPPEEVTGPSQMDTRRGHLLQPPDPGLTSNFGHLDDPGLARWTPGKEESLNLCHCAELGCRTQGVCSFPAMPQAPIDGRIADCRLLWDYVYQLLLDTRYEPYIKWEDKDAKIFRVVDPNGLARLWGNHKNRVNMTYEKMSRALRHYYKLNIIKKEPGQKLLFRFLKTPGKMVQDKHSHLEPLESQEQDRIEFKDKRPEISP
# Method in brief: as §1
# [16] = target: T11, ELF5 (Homo sapiens, UniProt Q9UKW6-2 1-255); settings: protein: recombinant; tags: N-terminal GST; dsDNA, one strand shown
# T11 sequence: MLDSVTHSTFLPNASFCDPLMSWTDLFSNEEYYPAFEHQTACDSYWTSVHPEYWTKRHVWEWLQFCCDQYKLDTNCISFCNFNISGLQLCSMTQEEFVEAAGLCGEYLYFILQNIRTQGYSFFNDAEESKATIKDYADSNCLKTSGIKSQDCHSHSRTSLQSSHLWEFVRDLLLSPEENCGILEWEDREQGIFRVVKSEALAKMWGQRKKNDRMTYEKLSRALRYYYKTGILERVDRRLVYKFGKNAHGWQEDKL
# Method in brief: as §1
# [17] = target: T12, ETV3 (Homo sapiens, UniProt P41162-2 1-143); settings: protein: recombinant; tags: N-terminal GST; dsDNA, one strand shown
# T12 sequence: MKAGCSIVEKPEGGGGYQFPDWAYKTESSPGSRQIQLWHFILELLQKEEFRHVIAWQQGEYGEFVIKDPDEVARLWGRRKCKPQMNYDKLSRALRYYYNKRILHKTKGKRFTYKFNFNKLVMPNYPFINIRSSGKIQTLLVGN
# Method in brief: as §1
# [18] = target: ETV6 (Homo sapiens, UniProt P41212 1-452); settings: protein: recombinant; tags: N-terminal GST; dsDNA, one strand shown
# Sequence of ETV6 (P41212 whole entry): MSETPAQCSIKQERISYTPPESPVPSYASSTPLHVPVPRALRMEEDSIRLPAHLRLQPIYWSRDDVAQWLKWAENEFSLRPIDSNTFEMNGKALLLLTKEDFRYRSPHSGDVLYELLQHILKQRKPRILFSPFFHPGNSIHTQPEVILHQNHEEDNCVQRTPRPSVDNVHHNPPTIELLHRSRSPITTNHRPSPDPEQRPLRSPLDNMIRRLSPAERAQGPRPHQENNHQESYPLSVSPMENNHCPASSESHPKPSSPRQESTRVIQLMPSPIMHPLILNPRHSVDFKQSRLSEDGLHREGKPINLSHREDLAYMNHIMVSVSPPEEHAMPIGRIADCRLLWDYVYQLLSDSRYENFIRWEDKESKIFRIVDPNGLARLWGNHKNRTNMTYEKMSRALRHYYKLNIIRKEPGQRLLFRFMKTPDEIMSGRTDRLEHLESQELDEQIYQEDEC
# Method in brief: as §1
sequence,measurement,setting,value
ATCTCC,binding signal,[1],"1.5 fold enrichment (6-mer frequency, TF over GST control)"
same,binding signal,[2],"1.48 fold enrichment (6-mer frequency, TF over GST control)"
same,binding signal,[3],"1.67 fold enrichment (6-mer frequency, TF over GST control)"
same,binding signal,[4],"1.49 fold enrichment (6-mer frequency, TF over GST control)"
same,binding signal,[5],"1.57 fold enrichment (6-mer frequency, TF over GST control)"
same,binding signal,[6],"1.47 fold enrichment (6-mer frequency, TF over GST control)"
same,binding signal,[7],"1.48 fold enrichment (6-mer frequency, TF over GST control)"
same,binding signal,[8],"1.3 fold enrichment (6-mer frequency, TF over GST control)"
same,binding signal,[9],"2.01 fold enrichment (6-mer frequency, TF over GST control)"
same,binding signal,[10],"1.57 fold enrichment (6-mer frequency, TF over GST control)"
same,binding signal,[11],"1.47 fold enrichment (6-mer frequency, TF over GST control)"
same,binding signal,[12],"1.46 fold enrichment (6-mer frequency, TF over GST control)"
same,binding signal,[13],"1.5 fold enrichment (6-mer frequency, TF over GST control)"
same,binding signal,[14],"1.68 fold enrichment (6-mer frequency, TF over GST control)"
same,binding signal,[15],"1.31 fold enrichment (6-mer frequency, TF over GST control)"
same,binding signal,[16],"1.53 fold enrichment (6-mer frequency, TF over GST control)"
same,binding signal,[17],"1.44 fold enrichment (6-mer frequency, TF over GST control)"
same,binding signal,[18],"1.51 fold enrichment (6-mer frequency, TF over GST control)"
